# Source: the antibiotic and cytotoxicity screens of Wong et al. (2023)
# In all, about 39,000 compounds went through this assay and about 3,300 (8.5%) were called active. Shown is part of a subset that was picked to be rich in actives.
# Test system: HepG2
# Assay: cytotoxicity call (relative viability < 0.9)
# Settings: 10 µM
row,SMILES,cytotoxicity call
1,O=C(C[C@H]1CC[C@@H]2[C@H](COC[C@H](O)CN2S(=O)(=O)c2ccc(Cl)cc2)O1)N[C@@H]1CCN(Cc2ccccc2)C1,inactive
2,Cc1noc(C)c1NC(=O)N(C)C[C@H]1Oc2ccc(NC(=O)c3ccncc3)cc2C(=O)N([C@@H](C)CO)C[C@@H]1C,inactive
3,CN1CCC(=C2c3ccccc3C=Cc3ccccc32)CC1.Cl,active
4,C[C@H]1CN([C@@H](C)CO)C(=O)c2ccccc2-c2ccccc2CO[C@H]1CN(C)C(=O)Nc1ccc(-c2ccccc2)cc1,inactive
5,C[C@@H]1CN([C@@H](C)CO)C(=O)c2cccc(NC(=O)c3nc4ccccc4s3)c2O[C@H]1CN(C)C(=O)Nc1ccc(C(F)(F)F)cc1,active
6,C[C@@H]1CN([C@H](C)CO)C(=O)c2cc(NS(=O)(=O)c3ccccc3)ccc2O[C@@H](C)CCCCO[C@@H]1CN(C)S(C)(=O)=O,inactive
7,COc1ccc(S(=O)(=O)N(C)C[C@@H]2Oc3ccc(NC(=O)CCN4CCOCC4)cc3C(=O)N([C@H](C)CO)C[C@@H]2C)cc1,inactive
8,C[C@@H]1CCCCO[C@H](CN(C)Cc2ccccc2)[C@@H](C)CN([C@H](C)CO)C(=O)c2cc(NC(=O)Cc3ccccc3)ccc2O1,inactive
9,C[C@@H]1CN([C@@H](C)CO)C(=O)c2cc(NC(=O)Nc3ccc(F)cc3)ccc2O[C@H]1CN(C)Cc1ccc(Oc2ccccc2)cc1,inactive
10,C[C@@H]1CN([C@H](C)CO)C(=O)c2cccc(NS(=O)(=O)c3cccs3)c2O[C@@H]1CN(C)Cc1ccncc1,inactive
11,C[C@H](CO)N1C[C@H](C)[C@@H](CN(C)C(=O)Nc2ccccc2)Oc2ccc(NC(=O)C3CC3)cc2CC1=O,inactive
12,Cc1ccc(S(=O)(=O)Nc2ccc3c(c2)C(=O)N([C@H](C)CO)C[C@H](C)[C@H](CN(C)Cc2ccc(Cl)c(Cl)c2)OCCCC[C@@H](C)O3)cc1,active
13,C[C@H]1CN([C@@H](C)CO)C(=O)c2cccc(NS(=O)(=O)c3ccc(F)cc3)c2O[C@H]1CN(C)S(=O)(=O)c1ccc(F)cc1,inactive
14,Oc1cc(O)c2cc(O)c(-c3ccc(O)c(O)c3)[o+]c2c1.[Cl-],inactive
15,O=C(Cc1ccccn1)NCC[C@H]1CC[C@H](NC(=O)CN2CCOCC2)[C@H](CO)O1,inactive
16,Cc1ccc(S(=O)(=O)Nc2cccc3c2O[C@@H](CN(C)Cc2ccc(-c4ccccc4)cc2)[C@@H](C)CN([C@H](C)CO)C3=O)cc1,active
17,CC(C)[C@@H](CC[C@@H](C)[C@H]1CC[C@H]2[C@@H]3[C@H](O)C[C@H]4C[C@@H](NCCCNCCCCN)CC[C@]4(C)[C@H]3CC[C@]12C)OS(=O)(=O)O,active
18,c1ccc(Nc2nc(-c3ccccc3)nc3ccccc23)cc1,inactive
19,CO[C@H]1CN(C)C(=O)c2cc(NS(=O)(=O)CC(F)(F)F)ccc2OC[C@@H](C)N(Cc2cccnc2)C[C@@H]1C,inactive
20,COc1cccc(C(=O)Nc2ccc3c(c2)C(=O)N(C)[C@@H]2CC[C@H](CC(=O)NCCCN4CCOCC4)O[C@@H]2CO3)c1,inactive
21,CC(C)N(C)C(=O)c1cccc(NC(=O)c2ccncc2)c1OCCCN(C)Cc1ccc(Oc2ccccc2)cc1,inactive
22,C[C@@H]1CN([C@@H](C)CO)C(=O)c2cccc(NC(=O)Nc3cccc4ccccc34)c2O[C@H]1CN(C)S(=O)(=O)c1ccc(F)cc1,inactive
23,O=C(C[C@H]1CC[C@H]2NC[C@@H](O)COC[C@@H]2O1)NCCN1CCCC1,inactive
24,C[C@@]1(F)[C@H](O)[C@@H](CO)O[C@H]1n1ccc(N)nc1=O,inactive

row,SMILES,cytotoxicity call
1,CC(C)(O)[C@@H]1CC[C@]2(CO)[C@@H](O)CC[C@](C)(O)[C@H]2[C@@H]1O[C@@H]1O[C@H](CO)[C@@H](O)[C@H](O)[C@H]1O,inactive
2,COc1ccc(S(=O)(=O)N(C)C[C@H]2OCCCC[C@H](C)Oc3ccc(NC(=O)Nc4ccc(C(F)(F)F)cc4)cc3C(=O)N([C@@H](C)CO)C[C@H]2C)cc1,inactive
3,Cc1noc(C)c1NC(=O)Nc1ccc2c(c1)C(=O)N([C@H](C)CO)C[C@@H](C)[C@H](CN(C)Cc1ccc3c(c1)OCO3)OCCCC[C@H](C)O2,inactive
4,O=C(Nc1cccc2cccnc12)[C@@H]1[C@H](c2cc(Cl)cc(Br)c2)CC(=O)N1C(=O)OCc1ccccc1,active
5,COC(=O)[C@@H](Cc1ccc(-n2cc(COc3ccccc3/C=C(C)/C=C/C(=O)NO)nn2)cc1)N1CC2=C[C@H](C3CC3)n3c(=O)n(C)c(=O)n3[C@@H]2[C@H]1[C@H](O)Cc1ccccc1,inactive
6,Cc1ccccc1S(=O)(=O)N1C[C@H](O)COC[C@@H]2O[C@@H](CC(=O)NCCc3ccccc3)CC[C@H]21,inactive
7,C[C@@H]1CCCCO[C@@H](CN(C)C(=O)Nc2ccc(F)cc2)[C@H](C)CN([C@H](C)CO)C(=O)c2cc(NC(=O)c3ccncc3)ccc2O1,inactive
8,O.OCC1OC(OC2C(CO)OC(O)C(O)C2O)C(O)C(O)C1O (stereo not drawn),active
9,C[C@H]1CN([C@@H](C)CO)S(=O)(=O)c2ccc(C#CC3CC3)cc2O[C@@H]1CN(C)C(=O)c1cccc(F)c1,inactive
10,CC(C)NC(=O)Nc1ccc2c(c1)C(=O)N([C@H](C)CO)C[C@H](C)[C@@H](CN(C)S(=O)(=O)c1cn(C)cn1)OCCCC[C@H](C)O2,inactive
11,C[C@H]1CN([C@@H](C)CO)C(=O)c2c(c3ccccc3n2C)-c2ccccc2CO[C@H]1CN(C)Cc1ccccc1,inactive
12,C[C@@H]1CN([C@@H](C)CO)C(=O)c2cc(NS(=O)(=O)c3ccccc3)ccc2O[C@@H](C)CCCCO[C@@H]1CN(C)C(=O)Nc1ccc(C(F)(F)F)cc1,inactive
13,C[C@H]1CN([C@@H](C)CO)C(=O)c2cccc(NC(=O)Nc3ccc(C(F)(F)F)cc3)c2O[C@H]1CN(C)Cc1ccc(Cl)c(Cl)c1,inactive
14,COc1ccccc1C#Cc1ccc2c(c1)O[C@H](CN(C)Cc1ccncc1)[C@@H](C)CN([C@H](C)CO)S2(=O)=O,inactive
15,Cn1c(=O)c2[nH]c(C3CCCC3)nc2n(C)c1=O,inactive
16,C[C@@H]1CN([C@@H](C)CO)C(=O)CCCn2nncc2CO[C@H]1CN(C)C(=O)Nc1ccc(C(C)(C)C)cc1,inactive
17,C[C@H]1CN([C@@H](C)CO)C(=O)Cc2cc(NS(=O)(=O)c3cccs3)ccc2O[C@H]1CN(C)S(=O)(=O)c1ccccc1,inactive
18,CCCN(C)C[C@@H]1OCCCC[C@@H](C)Oc2ccc(NS(C)(=O)=O)cc2C(=O)N([C@H](C)CO)C[C@H]1C,inactive
19,CN1C(=O)c2cc(NC(=O)c3ccc(F)c(F)c3)ccc2OC[C@@H]2O[C@@H](CC(=O)N3CCOCC3)CC[C@H]21,inactive
20,Cc1noc(C)c1NC(=O)N(C)C[C@@H]1OCCCC[C@H](C)Oc2ccc(NS(=O)(=O)c3cccs3)cc2C(=O)N([C@@H](C)CO)C[C@H]1C,inactive
21,CC(C)NC(=O)Nc1ccc2c(c1)CC(=O)N([C@@H](C)CO)C[C@@H](C)[C@@H](CN(C)Cc1ccc(-c3ccccc3)cc1)O2,inactive
22,C[C@@H]1CCCCO[C@@H](CN(C)Cc2ccc3c(c2)OCO3)[C@@H](C)CN([C@@H](C)CO)C(=O)c2cc(NC(=O)Nc3ccccc3)ccc2O1,active
23,NC(Cc1cc(I)c(Oc2ccc(O)c(I)c2)c(I)c1)C(=O)O (stereo not drawn),inactive
24,C[C@H](CO)N1C[C@H](C)[C@@H](CN(C)C(=O)Cc2ccccc2)OCCCC[C@H](C)Oc2ccc(NC(=O)Cc3ccccc3)cc2C1=O,inactive
